Screening data as filed in PubChem BioAssay.
KLK7 zymogen act: proKLK7 (human) activation, primary screen. P49862. purified proKLK7, EDANS-DABCYL substrate fluorescence; 100% is mature enzyme control, 0% vehicle. activation, % at 7 µM. 370,000 compounds, 0.9% hits;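 active = activation above the mean of all tested compounds plus 3 SD, computed per campaign excluding outliers beyond control limits, cut at about 13% in these data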
FAS-TE inh: inhibitors of human fatty acid synthase thioesterase domain; recombinant FAS-TE, OMFH fluorogenic substrate, fluorescence endpoint; inhibition, % at 15 µM; 360,000 compounds, 0.67% hits;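 active = compounds whose normalised, plate-corrected inhibition of enzyme fluorescence in the single-dose primary screen is 50% or more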
ADAM17 inh: ADAM17 inhibition, QFRET primary screen; recombinant ADAM17, EDANS/DABCYL FRET peptide cleavage; inhibition, % at 6.95 µM; 370,000 compounds, 0.83% hits; AID 720648;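 active = inhibition above the mean of compounds lying between control limits plus 3 SD, set per campaign, cut at about 8.5% in these data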
ADAM10 inh: inhibits human ADAM10 | 370,000 compounds, 0.62% hits | inhibition, % at 7 µM | recombinant ADAM10, EDANS/DABCYL FRET peptide cleavage, 3 h | O14672 | AID 720582;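 active = inhibition above a per-campaign cutoff equal to the mean of compounds falling between control-based bounds plus 3 SD, cut at about 20% in these data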
Target sequence (O14672 214-748 limits assumed): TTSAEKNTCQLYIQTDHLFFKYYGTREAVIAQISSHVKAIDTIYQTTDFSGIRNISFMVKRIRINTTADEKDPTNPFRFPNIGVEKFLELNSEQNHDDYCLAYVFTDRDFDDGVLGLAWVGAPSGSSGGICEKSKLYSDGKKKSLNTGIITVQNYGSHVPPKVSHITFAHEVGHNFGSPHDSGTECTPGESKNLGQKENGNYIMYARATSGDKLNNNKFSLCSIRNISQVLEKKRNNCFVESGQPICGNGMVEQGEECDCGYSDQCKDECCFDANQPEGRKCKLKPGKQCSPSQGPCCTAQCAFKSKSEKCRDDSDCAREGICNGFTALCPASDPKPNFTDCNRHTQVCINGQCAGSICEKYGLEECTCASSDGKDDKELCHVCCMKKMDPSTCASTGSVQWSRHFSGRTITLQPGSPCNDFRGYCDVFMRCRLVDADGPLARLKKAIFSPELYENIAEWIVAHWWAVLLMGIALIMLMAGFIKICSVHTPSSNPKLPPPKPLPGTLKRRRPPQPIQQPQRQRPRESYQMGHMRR
GRIN3A LBD mod: NR3A (human) ligand-binding domain modulation; NR3A LBD differential scanning fluorimetry, Tm shift; 0% = protein alone, 100% = glycine-bound protein; Tm shift relative to glycine control, % at 25 µM; 340,000 compounds, 2.5% hits;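 active = melting temperature shift of at least 10% of the positive control shift, at one fixed dose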
proKLK7 act conf: proKLK7 activation, confirmation; shares compounds with KLK7 zymogen act; purified proKLK7, EDANS-DABCYL substrate fluorescence; scaled: vehicle 0, mature enzyme 100; activation, % at 7 µM; 3,200 compounds, 68% hits; AID 686949;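 active = activation, as change over the incubation, above the mean of all tested compounds plus 3 SD, cut at about 13% in these data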
EDANS interfere: fluorescence interference counter-screen for KLK7 activators | shares compounds with KLK7 zymogen act | EDANS-DABCYL substrate fluorescence interference, no enzyme, 4 h; solvent 0%, active enzyme control 100% | activation, % at 7 µM | 3,200 compounds, 80% hits | AID 686952;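 active = activation above the all-compound mean plus 3 SD, ignoring values outside control-based bounds, cut at about 4.8% in these data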;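 also: value is the 4 h activation minus the activation read at time zero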
K7 EDANS ctr: EDANS fluorescence interference in dose response, no enzyme; shares compounds with KLK7 zymogen act; EDANS-DABCYL peptide fluorescence interference; EC50, µM; 250 compounds, 20% hits; AID 720493;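 active = compounds that raise the fluorescence signal in this interference counterscreen, with EC50 at or below 10 µM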;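 also: intact quenched peptide substrate alone read at 355 nm excitation and 520 nm emission; signal is fluorescence gain from T0 to T4 after four hours at room temperature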
Each line names hits and unclear results; the compound was inactive in the other large screens (follow-up assays come after a bar, where shown). Shown are actives, neighbours in structure and some others; about 4.6% of the full set was active somewhere.

CCc1cccc2cc3c(N)c(C(=O)Nc4ccc(S(=O)(=O)N5CCCC5)cc4)sc3nc12	KLK7 zymogen act 119 | proKLK7 act conf 62 | EDANS interfere 57
CCN1C(=O)c2cccc3c(S(=O)(=O)NCc4ccccc4)ccc1c23	KLK7 zymogen act 34.5 | proKLK7 act conf inactive | EDANS interfere inactive
CC1(C)CC(=O)N(CC(=O)N2CCN(Cc3ccccc3)CC2)c2ccccc2S1(=O)=O	none (no result: FAS-TE inh, GRIN3A LBD mod)
Cc1cc(C)c2c(n1)nn1c(C)c(CCC(=O)NCc3ccco3)c(C)nc21	KLK7 zymogen act 15 | proKLK7 act conf inactive | EDANS interfere inactive
Cc1cc(Cl)ccc1NC(=O)CN1CCCC1	none
O=C(c1cc(Cl)cc(Cl)c1)N1CC[C@H]2[C@H](CCCN2Cc2ccccc2)C1	none (no result: FAS-TE inh, GRIN3A LBD mod)
CC(Sc1cccc[n+]1[O-])C(=O)Nc1cccc([N+](=O)[O-])c1 (stereo unspecified)	none
CCN(CC)C(=O)CC[C@H]1CC[C@]2(CCCN(Cc3nccs3)C2)O1	none (no result: FAS-TE inh, GRIN3A LBD mod)
COC(=O)/C=C/c1c(C)nc(NCc2ccccc2)nc1Cl	KLK7 zymogen act 29 | proKLK7 act conf 50 | EDANS interfere 51
Cc1ccccc1-c1ccc2c(c1)[C@@H]1C[C@H](N(C)CC3CCCCC3)[C@H]([C@H](C)O)CN1CC2	KLK7 zymogen act 12.6 (no result: FAS-TE inh, GRIN3A LBD mod) | proKLK7 act conf inactive | EDANS interfere 7.1
CCOC(=O)[C@]12CCCCC/C=C\1N(CCc1ccc(Cl)cc1)C(=O)[C@H]2CC(=O)N1CCN(C(=O)c2ccco2)CC1	none (no result: FAS-TE inh, GRIN3A LBD mod)
CC(C)C1N=C(NC(=O)OCc2ccccc2)NC1=O (stereo unspecified) (tested in a mixture with another compound)	none (no result: FAS-TE inh, GRIN3A LBD mod)
CCOC(=O)[C@@]12CCC3=C1N(CCC3)C(=O)[C@H](CC(=O)N1CCSCC1)C2	none (no result: FAS-TE inh, GRIN3A LBD mod)
N#CCC[C@H]1CC[C@]2(CCCN(C(=O)C3CCCCC3)C2)O1	none (no result: FAS-TE inh, GRIN3A LBD mod)
CCOc1cc2c(C#N)c(N3CCNCC3)nc(N)c2c(N)n1	KLK7 zymogen act 69 | proKLK7 act conf 67 | EDANS interfere 64
CNc1cncc(-c2cccc(C(=O)N(C)C)c2)n1	KLK7 zymogen act 51 (no result: GRIN3A LBD mod) | proKLK7 act conf 60 | EDANS interfere 63
O=C1c2[nH]c3ccccc3c2CC1N1C(=O)c2ccccc2C1=O (stereo unspecified)	KLK7 zymogen act 30 (no result: GRIN3A LBD mod) | proKLK7 act conf 19 | EDANS interfere 18
COCCn1c2nc(=O)n(-c3ccccc3)c(=O)c-2nc2ccccc21	KLK7 zymogen act 49.2 (no result: GRIN3A LBD mod) | proKLK7 act conf 39.8 | EDANS interfere 44.5
CN1C(=O)C2C(c3ccc(N(C)C)cc3)NN(Cc3ccccc3)C2C1=O (stereo unspecified)	KLK7 zymogen act 15 | proKLK7 act conf 14 | EDANS interfere 13
O=S(=O)(c1cccc(-c2cn3cccnc3n2)c1)N1CCOCC1	KLK7 zymogen act 30.2 | proKLK7 act conf 70.9 | EDANS interfere 66.7
C#CCn1c(=NC(=O)c2sc3ccccc3c2Cl)sc2cc(S(N)(=O)=O)ccc21	KLK7 zymogen act 30 | proKLK7 act conf inactive | EDANS interfere inactive
CSc1ccc(/C=C/C(=O)OCC(=O)NC2CC2)cc1	KLK7 zymogen act 21 | proKLK7 act conf 23 | EDANS interfere 25
Cn1c(-c2cc3ccccc3oc2=O)nc2ccccc21	none
CCCCCCN1CCS(=O)(=O)N(Cc2ccc(OC)cc2)C(C(=O)OC)C1 (stereo unspecified)	none (no result: FAS-TE inh, GRIN3A LBD mod)
CCOc1ccc(NC(=O)c2ccccc2NC(=O)CN(C)CC(=O)Nc2ccc(C)cc2)cc1	none
Cc1ccc(Nc2ccccc2)nn1	none
COC(=O)[C@]12C[C@H](CC(=O)NCC3CCCCC3)C(=O)N(Cc3cccc4ccccc34)C1=C[C@H](C(C)C)O[C@@H]2C1CC1	none (no result: FAS-TE inh, GRIN3A LBD mod)
Cc1cc(C)c2[nH]c(=O)c(CN(CC3CCCO3)C(=S)NCc3ccco3)cc2c1 (stereo unspecified)	none
Cc1ccc(C2Nc3ccccc3C(=O)N2CCCN2CCOCC2)cc1 (stereo unspecified)	KLK7 zymogen act 23 | proKLK7 act conf inactive | EDANS interfere inactive
CCN1CC(CN(C)Cc2cn(-c3cccc(C)c3)nc2-c2cccc(F)c2)CC1=O (stereo unspecified)	KLK7 zymogen act 17 | proKLK7 act conf inactive | EDANS interfere inactive
COc1ccc(-c2cc(C(=O)N/N=C(\C)c3cccnc3)c3ccccc3n2)cc1	KLK7 zymogen act 37.4 | proKLK7 act conf inactive | EDANS interfere inactive
COc1ccc2cc(-c3nc4ccccc4n3C)c(=O)oc2c1	KLK7 zymogen act 22.1 | proKLK7 act conf 38.8 | EDANS interfere 34.8
COC(=O)c1cc2c(c3c4cc(C)ccc4n(S(=O)(=O)c4ccc(OC)cc4)c13)C(=O)N(Cc1ccccc1OC)C2	none (no result: FAS-TE inh, GRIN3A LBD mod)
Brc1ccc(-c2cn3cccnc3n2)cc1	KLK7 zymogen act 24 | proKLK7 act conf 23 | EDANS interfere 27
Cn1cc(CC(=O)Nc2ccc(Nc3cccnc3)cc2)c2ccccc21	none (no result: FAS-TE inh, GRIN3A LBD mod)
O=C(c1ccc(Br)cc1)c1cc([N+](=O)[O-])ccc1N1CCOCC1	none
CN(C(=O)COC(=O)c1ccccc1NCCO)C1CCS(=O)(=O)C1 (stereo unspecified)	KLK7 zymogen act 14 | proKLK7 act conf 40 | EDANS interfere 42
CCC(C)NC(=O)CN1c2cccc3cccc(c23)S1(=O)=O (stereo unspecified)	KLK7 zymogen act 14 | proKLK7 act conf inactive | EDANS interfere 9.6
COC(=O)C[C@H]1CC[C@@H]2[C@@H](COc3ccc(NC(=O)c4ccno4)cc3C(=O)N2C)O1	none (no result: FAS-TE inh, GRIN3A LBD mod)
CCN(CC)c1ccc(C=Nn2c(-c3ccc(F)cc3)n[nH]c2=S)c(O)c1	none (no result: FAS-TE inh, GRIN3A LBD mod)
COc1ccc(-c2cc(C(=O)OCC(=O)NC3CC3)c3ccccc3n2)cc1	KLK7 zymogen act 16.0 | proKLK7 act conf inactive | EDANS interfere 9.7
COCCN(CCOC)S(=O)(=O)c1ccc(C(=O)Nc2sc3c(c2C(N)=O)CCCCC3)cc1	KLK7 zymogen act 19 | proKLK7 act conf inactive | EDANS interfere 21
Cn1c(N)c(C(=O)COC(=O)c2cc(-c3ccco3)nc3ccccc23)c(=O)n(C)c1=O	none
COc1ccc(CNCC#Cc2ccccc2)cc1	none (no result: FAS-TE inh, GRIN3A LBD mod)
Cc1ccc(CN2CCCCC(NC(=O)Nc3cccc(F)c3)C2=O)cc1 (stereo unspecified)	none (no result: FAS-TE inh, GRIN3A LBD mod)
CCc1ccccc1NC(=O)NC1CCCCC1	none
COc1ccc(-c2csc(NC(=S)NC(=O)c3ccco3)n2)cc1	none
CS(=O)(=O)c1ccccc1COC(=O)Nc1ccc(Cl)cc1	none
Cc1ccc(NC(=O)N2CCC(c3nc4ccc(Cl)cc4[nH]3)CC2)cc1F	none (no result: FAS-TE inh, GRIN3A LBD mod)
